Source: PubChem (Broad Institute)
Most compounds without a hit are left out; they make up all but 4.8% or so of the library.
AI-2 QS mod = Vibrio harveyi AI-2 quorum sensing modulation; 300,000 compounds, 0.4% hits; Vibrio harveyi JMH597 AI-2 luminescence/OD600 ratio, 9 h; active compounds read low; strain lacks LuxN and CqsS sensors; 0 = neutral-control median; activity change, % at 7.5 µM; in the data active means activity change below about -75%, passing the limit was not always enough;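 further: luminescence divided by OD600 gain over 9 h not by final OD600 alone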
HIF activator = HIF pathway transcriptional activation | U2OS HRE-luciferase reporter, luminescence; normalized: DMSO 0%, desferrioxamine 100% | activation, % at 7.5 µM (by protocol) | 300,000 compounds, 0.32% hits | AID 1910;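 active means mean activation of at least 10% of the iron chelator positive control signal, with at least half of replicates also reaching 10%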
ALR H2O2 inh = blocks human ALR sulfhydryl oxidase activity | P55789 | purified ALR, DTT oxidation, H2O2 HRP-luminol luminescence | inhibition, % (test concentration not listed) | 290,000 compounds, 3.8% hits | AID 485317;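 active means mean replicate inhibition above about 79%, with every replicate also reaching it, limit read from the data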
Target sequence (P55789 whole entry, looked up): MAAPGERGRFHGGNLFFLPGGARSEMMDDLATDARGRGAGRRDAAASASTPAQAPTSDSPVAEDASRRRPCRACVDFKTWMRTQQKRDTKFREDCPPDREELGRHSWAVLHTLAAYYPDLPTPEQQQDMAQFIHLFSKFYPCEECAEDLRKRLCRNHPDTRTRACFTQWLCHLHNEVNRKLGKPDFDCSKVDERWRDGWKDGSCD
SUMO Mot1 rescue = inhibitors of SUMOylation pathway: yeast Mot1-301 growth rescue; growth rescue, % at 18.8 µM; 320,000 compounds, 1% hits; S. cerevisiae Mot1-301 growth rescue, ATP luminescence, 38.5C; percent above DMSO median, 100 means doubled;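 active means every valid replicate shows activation above 250% relative to neutral control wells; inactive means the rest, any valid replicate at or below 250%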;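 further: OY570 slx delta 5 strain wells were the positive control but not used for scaling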
* hit, by the source's call; ? = inconclusive; . = no result shown.

SMILES	AI-2 QS mod	HIF activator	ALR H2O2 inh	SUMO Mot1 rescue
Cc1ccccc1OCC(=O)Nc1ccncc1	2	-1	99*	3
Cc1ccc(N2C(=O)c3ccccc3NC2c2ccccc2O)cc1 (stereo unspecified)	-1	-1	27	-16
Cc1nc2c(C(=O)NCCc3ccccc3)c[nH]n2c(=O)c1Cl	13	0	3	-1
c1ccc2c(c1)nc(N1CCCCC1)c1ccccc12	21	0	.	57
CC(C)=NOC(=O)c1c(C)noc1-c1snnc1C	17	60*	5	0
COc1ccc(CNC(=O)CSCc2ccccc2Cl)cc1	11	1	98*	26
C=CCOc1ccc(/C=C2\SC(=S)N(NS(=O)(=O)c3ccccc3)C2=O)cc1	-86*	-1	.	-13
CCOC(=O)C1(CC2CC2)CCN(Cc2cnc(-c3ccccc3C)nc2)CC1	11	-1	22	946*
Cc1ccc(N2CCN(C(=O)CNS(=O)(=O)c3ccc(Br)s3)CC2C)cc1 (stereo unspecified)	19	0	98*	-5
COc1ccc(C(=O)CSc2nn3c(=O)c(C(C)(C)C)nnc3s2)cc1	17	0	97*	42
CN(C)c1ccc(C(=O)Nc2ccc(S(=O)(=O)Nc3nccs3)cc2)cc1	26	0	-7	1
COCc1nc2sc3c(c2c(=O)[nH]1)CCCC3	4	0	-2	481*
O=C(N/N=C/c1coc2ccccc2c1=O)c1ccncc1	29	0	11	-15
Cc1cc(C)c(C(=O)NC2CC(C)(C)Cc3c2cnn3-c2ccccc2)o1 (stereo unspecified)	13	0	87*	8
Cc1ccc(NC(=O)CN2C(=O)c3ccccc3S2(=O)=O)cc1C	?	1	-6	-1
c1ccc(-c2cccc(-c3ccccn3)n2)nc1	-89*	212*	-2	6
c1csc(-c2nc3ccccn3c2NC2CCCCC2)c1	30	0	94*	-6
O=C(O)c1[nH]c2ccccc2c1-c1ccccc1	-7	2	98*	3
COc1ccc(C(CNC(=O)C(C)Oc2ccc(Br)cc2)N2CCCCC2)cc1 (stereo unspecified)	.	.	-3	3
CCOc1cc(/C=C(\CC(=O)O)c2nc3ccccc3s2)ccc1OC	-14	0	4	-14
COc1ccc(CCC(=O)OCC(=O)Nc2c(C)n(C)n(-c3ccccc3)c2=O)cc1	.	.	-1	-2
CN(C(=O)Cn1c(=O)oc2ccccc21)C1CCCCC1	.	.	1	0
COc1ccc(CNc2ccc3c(c2)nc(C)n3C)cc1	19	3	89*	-2
O=C1c2ccc(Cl)cc2S(=O)(=O)c2cccc(C(=O)N3CCC(Cc4ccccc4)CC3)c21	.	.	-3	-23
Nc1nccnc1C(=O)OCC(=O)Nc1ccc2[nH]c(=O)[nH]c2c1	31	1	-3	8
SMILES	AI-2 QS mod	HIF activator	ALR H2O2 inh	SUMO Mot1 rescue
Cn1nnnc1SC1CC(=O)N(c2ccccc2)C1=O (stereo unspecified)	25	-1	.	7
O=S(=O)(Nc1nc(-c2sccc2Cl)cs1)c1cc(Cl)ccc1Cl	-21	0	98*	0
COc1cc(C=NNc2ccc(S(=O)(=O)Nc3ccccc3C(=O)O)cc2[N+](=O)[O-])ccc1O	.	.	99*	8
Cn1cc(C(=O)N/N=C/C2=C(N3CCOCC3)C(=C/c3ccc([N+](=O)[O-])cc3)/CC2)ccc1=O	9	0	.	18
O=C(O)c1ccc(-n2c(/C=C/c3ccccc3)nc3ccccc3c2=O)cc1	5	1	99*	1
CCCC(=O)NC(c1ccc(Cl)cc1)c1ccc2cccnc2c1O (stereo unspecified)	-22	92*	-1	1
COc1cccc(-c2nc(CS(=O)(=O)CC(=O)NC3CCCCC3C)c(C)o2)c1 (stereo unspecified)	4	0	93*	-1
COC(=O)NCC(c1ccco1)N1CCN(c2ccccc2)CC1 (stereo unspecified)	19	0	96*	-15
COc1ccc(/C=N/NC(=O)c2cccc(C(=O)N/N=C/c3ccc(OC)cc3)n2)cc1	16	2	-11	306*
O=C(Nc1ccc2c(c1)OCO2)C1CCCN1C(=O)Nc1ccccc1 (stereo unspecified)	10	0	-5	125
O=C(NCC1CCCO1)c1cc(-c2ccccc2)on1 (stereo unspecified)	30	15*	-4	67
CCCn1c(SCC(=O)NC2CCCC2)nc2c1c(=O)n(C)c(=O)n2C	8	0	2	85
CC(C)CCn1c(O)c(N=NC(=O)c2ccco2)c2ccccc21	20	0	.	553*
COc1ccc(/C=C(\C#N)C(=O)Nc2cccnc2)cc1	24	-1	-1	12
CC1CCC(NC(=O)c2cc(S(=O)(=O)N3CCCCC3)ccc2N2CCOCC2)CC1 (stereo unspecified)	.	.	-6	2
O=C(c1ccc2c(c1)N(Cc1ccccc1)CCS2)N1CCOCC1	22	0	99*	13
COc1ccc(C(=O)N/N=C(\c2ccccc2)c2ccccn2)cc1	47	49*	23	4
CCOC(=O)CSC1=Nc2ccccc2C2=NC(CC(=O)NCc3ccc(OC)cc3)C(=O)N12 (stereo unspecified)	21	0	10	105
CCn1cc(SCC(N)=O)c2ccccc21	24	0	96*	-2
COc1ccc(NS(=O)(=O)c2cc(C(=O)N3CCC3)ccc2C)cc1	.	.	0	-4
CCOC(=O)c1cc2c(=O)n3ccccc3nc2n(Cc2ccco2)c1=NC(=O)c1ccccc1OCC	3	0	90*	1
COc1ccc(C(=O)NNC(=O)c2cccs2)cc1S(=O)(=O)N1CCOCC1	.	.	3	40
CCN(CC(=O)Nc1ccccc1C(F)(F)F)C(=O)CCS(=O)(=O)c1ccc(C)cc1	32	1	-5	0
COc1ccccc1CNC(=O)c1cc2c(s1)CS(=O)(=O)C2	9	0	-8	0
Cc1c(Br)c(O)c(Br)c(O)c1/C=N/n1c(-c2ccccc2)n[nH]c1=S	40	2	98*	2
N#CC(C#N)=C1C=CC=CN1/C(=C\c1ccco1)C(=O)c1ccccc1	.	.	.	17
CCOc1ccc(NC(=O)CCN2C(=O)c3cccc([N+](=O)[O-])c3C2=O)cc1	10	-1	-10	-9
C[n+]1ccccc1/C=C/c1ccc(C#N)cc1	8	-1	-16	1
CC1CCN(C(=O)c2ccc(S(=O)(=O)Cc3cccc(F)c3)c([N+](=O)[O-])c2)CC1	2	-1	-1	-1
COc1ccccc1NC(=O)CSc1nc(SC)ns1	14	2	85*	-7
